Hit rate of the full screen: of about 5,500 compounds, about 2,000 (36%) were called active. Not shown: some 18% with an inconclusive outcome. No stated cut-off is given here; in the data, active means normalized growth mostly below about 0.91 (no sharp cut-off); inconclusive means no clear call, values can overlap the other calls; inactive means mostly above about 0.92. This is one part of the list.
Assay: chemical genetic growth profiling, strain panel (AID 1159580);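 further: tested at 20 µM; growth read once vehicle control cultures reached saturation at 30 °C; 1 = growth at the plate median or of vehicle wells; lower values mean less growth of the strain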
Settings: growth OD
[1] = S. cerevisiae deletion strains, locus YAL013W, strain DEP1, active compounds read low
[2] = S. cerevisiae deletion strains, locus YGR229C, strain SMI1, active compounds read low
[3] = S. cerevisiae deletion strains, locus YMR263W, strain SAP30, active compounds read low
[4] = S. cerevisiae deletion strains, locus YMR307W, strain GAS1, active compounds read low
[5] = S. cerevisiae deletion strains, locus YNL128W, strain TEP1, active compounds read low
[6] = S. cerevisiae deletion strains, locus YPL241C, strain CIN2, active compounds read low

Measured: normalized growth

CC(C)(C)NC[C@H](O)COc1nsnc1N1CCOCC1
inactive: [1] 1.01 | S. cerevisiae deletion strains, locus YAL040C, strain CLN3, active compounds read low 1.03 | S. cerevisiae deletion strains, locus YCL061C, strain MRC1 (second series), active compounds read low 1 | S. cerevisiae deletion strains, locus YDR363W, strain ESC2, active compounds read low 0.989 | S. cerevisiae deletion strains, locus YER002W, strain NOP16, active compounds read low 0.998 | [2] 1.03 | [3] 0.993 | [4] 0.992 | [5] 0.995 | S. cerevisiae deletion strains, locus YNL175C, strain NOP13, active compounds read low 0.997 | S. cerevisiae deletion strains, locus YNL197C, strain WHI3, active compounds read low 0.99 | S. cerevisiae deletion strains, locus YNL224C, strain SQS1, active compounds read low 0.988 | S. cerevisiae deletion strains, locus YOR083W, strain WHI5 (second series), active compounds read low 0.996 | [6] 1

CCS(=O)CCSP(=O)(OC)OC (stereo not given)
inactive: [1] 1.01 | S. cerevisiae deletion strains, locus YBR021W, strain FUR4, active compounds read low 1 | S. cerevisiae deletion strains, locus YBR229C, strain ROT2, active compounds read low 1.02 | S. cerevisiae deletion strains, locus YCL029C, strain bik1, active compounds read low 1 | S. cerevisiae deletion strains, locus YDL035C, strain GPR1, active compounds read low 1.01 | S. cerevisiae deletion strains, locus YDL074C, strain BRE1, active compounds read low 0.998 | S. cerevisiae deletion strains, locus YDL101C, strain DUN1, active compounds read low 1.01 | S. cerevisiae deletion strains, locus YDL134C, strain PPH21, active compounds read low 1.01 | S. cerevisiae deletion strains, locus YDL185W, strain tfp1, active compounds read low 1.01 | S. cerevisiae deletion strains, locus YDL192W, strain arf1, active compounds read low 1 | S. cerevisiae deletion strains, locus YDR101C, strain arx1, active compounds read low 1 | S. cerevisiae deletion strains, locus YDR150W, strain NUM1, active compounds read low 1.01 | S. cerevisiae deletion strains, locus YDR162C, strain NBP2, active compounds read low 1.03 | S. cerevisiae deletion strains, locus YDR318W, strain mcm21, active compounds read low 1.01 | S. cerevisiae deletion strains, locus YDR388W, active compounds read low 1.01 | S. cerevisiae deletion strains, locus YDR502C, strain sam2, active compounds read low 0.995 | S. cerevisiae deletion strains, locus YEL061C, strain CIN8, active compounds read low 1.02 | S. cerevisiae deletion strains, locus YER110C, active compounds read low 1.01 | S. cerevisiae deletion strains, locus YER155C, strain BEM2, active compounds read low 1.02 | S. cerevisiae deletion strains, locus YER167W, strain BCK2, active compounds read low 1.02 | S. cerevisiae deletion strains, locus YGL078C, strain dbp3, active compounds read low 1.01 | S. cerevisiae deletion strains, locus YGL086W, strain mad1, active compounds read low 1 | S. cerevisiae deletion strains, locus YGL248W, strain PDE1, active compounds read low 1.01 | S. cerevisiae deletion strains, locus YGR078C, strain PAC10, active compounds read low 1.02 | S. cerevisiae deletion strains, locus YGR135W, strain pre9, active compounds read low 1.01 | [2] 0.999 | S. cerevisiae deletion strains, locus YGR252W, strain gcn5, active compounds read low 0.945 | S. cerevisiae deletion strains, locus YHR030C, strain SLT2, active compounds read low 1 | S. cerevisiae deletion strains, locus YHR079C, strain IRE1 (second series), active compounds read low 1.01 | S. cerevisiae deletion strains, locus YHR094C, strain hxt1, active compounds read low 1.01 | S. cerevisiae deletion strains, locus YHR129C, strain ARP1, active compounds read low 1.02 | S. cerevisiae deletion strains, locus YHR200W, strain rpn10, active compounds read low 1 | S. cerevisiae deletion strains, locus YIL066C, strain RNR3, active compounds read low 1.03 | S. cerevisiae deletion strains, locus YIL073C, strain SPO22, active compounds read low 1.06 | S. cerevisiae deletion strains, locus YIL125W, strain kgd1, active compounds read low 0.997 | S. cerevisiae deletion strains, locus YIR030C, strain dcg1, active compounds read low 1.01 | S. cerevisiae deletion strains, locus YJL095W, strain BCK1, active compounds read low 1.03 | S. cerevisiae deletion strains, locus YJL134W, strain LCB3, active compounds read low 1.01 | S. cerevisiae deletion strains, locus YJL168C, strain set2, active compounds read low 1 | S. cerevisiae deletion strains, locus YJL187C, strain SWE1 (second series), active compounds read low 1.02 | S. cerevisiae deletion strains, locus YJR043C, strain POL32, active compounds read low 1.02 | S. cerevisiae deletion strains, locus YJR075W, strain HOC1, active compounds read low 0.99 | S. cerevisiae deletion strains, locus YKL009W, strain mrt4, active compounds read low 0.977 | S. cerevisiae deletion strains, locus YKL068W, active compounds read low 1 | S. cerevisiae deletion strains, locus YKL085W, strain MDH1 (second series), active compounds read low 1.01 | S. cerevisiae deletion strains, locus YKL085W, strain MDH1, active compounds read low 1.01 | S. cerevisiae deletion strains, locus YKL190W, strain CNB1, active compounds read low 1.01 | S. cerevisiae deletion strains, locus YKR001C, strain vps1, active compounds read low 1 | S. cerevisiae deletion strains, locus YLR039C, strain RIC1, active compounds read low 1.04 | S. cerevisiae deletion strains, locus YLR058C, strain SHM2, active compounds read low 1.02 | S. cerevisiae deletion strains, locus YLR102C, strain apc9, active compounds read low 1 | S. cerevisiae deletion strains, locus YLR262C, strain YPT6, active compounds read low 1.02 | S. cerevisiae deletion strains, locus YLR268W, strain sec22, active compounds read low 0.999 | S. cerevisiae deletion strains, locus YLR330W, strain CHS5, active compounds read low 1.01 | S. cerevisiae deletion strains, locus YLR342W, strain FKS1 (second series), active compounds read low 1.02 | S. cerevisiae deletion strains, locus YLR371W, strain rom2, active compounds read low 0.999 | S. cerevisiae deletion strains, locus YLR418C, strain cdc73, active compounds read low 0.984 | S. cerevisiae deletion strains, locus YML016C, strain PPZ1, active compounds read low 1.01 | S. cerevisiae deletion strains, locus YML032C, strain rad52, active compounds read low 1.01 | S. cerevisiae deletion strains, locus YML124C, strain tub3, active compounds read low 1.01 | S. cerevisiae deletion strains, locus YMR078C, strain ctf18, active compounds read low 1.01 | S. cerevisiae deletion strains, locus YMR223W, strain ubp8, active compounds read low 1 | [3] 1.02 | [4] 1 | S. cerevisiae deletion strains, locus YNL067W, strain RPL9B, active compounds read low 1.01 | [5] 1.02 | S. cerevisiae deletion strains, locus YNL153C, strain GIM3, active compounds read low 1.01 | S. cerevisiae deletion strains, locus YNL233W, strain BNI4, active compounds read low 1.01 | S. cerevisiae deletion strains, locus YNL250W, strain rad50, active compounds read low 1.01 | S. cerevisiae deletion strains, locus YNL271C, strain bni1, active compounds read low 1 | S. cerevisiae deletion strains, locus YNL298W, strain CLA4, active compounds read low 1.01 | S. cerevisiae deletion strains, locus YNL307C, strain MCK1, active compounds read low 1.01 | S. cerevisiae deletion strains, locus YNL322C, strain KRE1, active compounds read low 1.01 | S. cerevisiae deletion strains, locus YNR052C, strain pop2, active compounds read low 1 | S. cerevisiae deletion strains, locus YOL006C, strain TOP1, active compounds read low 1.01 | S. cerevisiae deletion strains, locus YOL012C, strain htz1 0.877 | S. cerevisiae deletion strains, locus YOL147C, strain pex11, active compounds read low 1 | S. cerevisiae deletion strains, locus YOR061W, strain CKA2, active compounds read low 1.01 | S. cerevisiae deletion strains, locus YOR069W, strain VPS5, active compounds read low 1 | S. cerevisiae deletion strains, locus YOR136W, strain idh2, active compounds read low 1 | S. cerevisiae deletion strains, locus YOR144C, strain elg1, active compounds read low 1.01 | S. cerevisiae deletion strains, locus YOR184W, strain ser1, active compounds read low 1 | S. cerevisiae deletion strains, locus YOR316C, strain cot1, active compounds read low 1 | S. cerevisiae deletion strains, locus YPL055C, strain LGE1, active compounds read low 1.01 | [6] 1.01 | S. cerevisiae deletion strains, locus YPR119W, strain clb2, active compounds read low 1.01 | S. cerevisiae deletion strains, locus YPR141C, strain kar3, active compounds read low 0.997 | S. cerevisiae deletion strains, locus YPR163C, strain tif3, active compounds read low 1.01 | S. cerevisiae deletion strains, locus YPR167C, strain met16, active compounds read low 0.998 | S. cerevisiae deletion strains, strain wtn01, active compounds read low 0.996 | S. cerevisiae strains, strain wild type, active compounds read low 1.01

— PubChem BioAssay AID1159580 (chemical genetic matrix, 2015)
